According to PubChem BioAssay (NCATS):
Several values for one entry are separate records, joined by “and”; a condition that tells them apart may be missing. Equal entries are not always repeated. Results filed as inconclusive are left out. Activity calls are given as the source filed them. Unless noted, calls come from the whole dose curve; as a rule, active = well fitted curve in the direction sought with a large enough effect; inconclusive = small, poorly fitted or top-dose-only effect, or another doubt; inactive = no such curve, though single readings can be large; an effect the other way counts as inactive or inconclusive.

Legend:
[1] = qHTS Assay for Identifying Gametocytocidal Compounds (AID 743244); note: potency is the fitted concentration of half-maximal effect;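 for max response: % is set by controls: 0 for no effect and ±100 for the full control effect; actives lower the fluorescent signal which means gametocytes are killed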; conditions: P. falciparum 3D7 stage III-V gametocytes, alamarBlue, 72 h; max response: stronger effect = lower value
Method in brief: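 Using 20,000 stage III–V 3D7 gametocytes per well, compounds were incubated 72 h under 37 °C/5% CO2. Viability was then assessed by 24 h alamarBlue reduction, measured fluorometrically at 525/598 nm.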

[2] = qHTS assay for measurement of the activity of small molecule inhibitors on Zika virus induced Caspase-3 activity in human iPSC derived neural progenitor cells (hNPCs) (AID 1224857); note: % of control where 0% means no effect; nearly all actives have a fitted effect of over 65% in size
Method in brief: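 After overnight (16–20 h) culture at 350 cells/well, hNPCs get compound, then ZIKV 2 FFU/cell one hour later. Six hours on, Caspase-Glo 3/7 is added and luminescence measured.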

[3] = qHTS assay for measurement of the activity of small molecule inhibitors on Zika virus induced Caspase-3 activity in human astrocytoma cells (AID 1224859);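 note: plate controls were ZIKV-infected untreated cells for no effect and uninfected cells for full effect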
Method in brief: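 Inhibition of Zika-induced caspase-3/7 activity: SNB-19 cells, 1 h compound pretreatment, ZIKV 2 FFU/cell for 6 h at 37 C, Caspase-Glo luminescence read-out.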

[4] = NS1 protein of Zika virus - qHTS assay to identify small molecule inhibitors in human HEK 293 cells (AID 1347053); note: nearly all actives have a fitted effect of over 55% in size; note: potency is the fitted concentration of half-maximal effect;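 for activity change, negative = inhibition: plate controls were infected untreated cells for no effect and uninfected cells for full effect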
Method in brief: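 Following 20 h seeding, HEK 293 cells took compound, then 1 h later ZIKV MR766 (MOI = 0.5). Incubation ran 24 h at 37 C before TR-FRET detection of NS1; a drop in signal indicates inhibition.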

[5] = qHTS of pediatric cancer cell lines to identify multiple opportunities for drug repurposing: Primary screen for TC32 cells (AID 1347089); note: nearly all actives have a fitted effect of over 60% in size; note: potency is the fitted concentration of half-maximal effect; for activity change, negative = cytotoxic: % is set by controls: 0 for no effect and ±100 for the full control effect
Method in brief: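 In the primary qHTS, MIPE compounds were tested at 11 concentrations (0.78 nM to 46 µM) and NPC compounds at 8 (0.59 nM to 46 µM) on TC32 cells for 48 h. CellTiter-Glo luminescence gave viability.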

[6] = qHTS assay for cell viability of HEK293 cells (AID 743288); conditions: ATP luminescence (CellTiter-Glo), 18 h, stronger effect = lower value; note: % is set by controls: 0 for no effect and ±100 for the full control effect; nearly all actives have a fitted effect of over 50% in size
Method in brief: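 Environmental chemicals tested in qHTS format against parental HEK293 cells; 18 h treatment, 37 C; read-out ATP luminescence (CellTiter-Glo), 30 min RT development.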

[7] = qHTS assay for cell viability of the p53RE-bla HCT-116 cell line (AID 743292); note: % is set by controls: 0 for no effect and ±100 for the full control effect; nearly all actives have a fitted effect of over 55% in size
Method in brief: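 ATP-based luminescent viability (CellTiter-Glo, 30 min RT) after 16 h compound treatment at 37 C of p53RE-bla HCT-116 cells, seeded at 4,000 cells/well and rested 5 h before dosing.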

[8] = qHTS profiling of the MIPE4 collection as inhibitors of Plasmodium falciparum (3D7) proliferation (AID 743344; call rule not given here;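 note: scaled between DMSO vehicle wells and 0.29 µM artemisinin as full inhibition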); conditions: P. falciparum 3D7 in erythrocytes, SYBR Green DNA fluorescence, 72 h; at 28.5 µM (top of the series) unless noted
Method in brief: (§1)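 Erythrocytes infected with P. falciparum (0.3% parasitemia, 2.5% hematocrit) incubated with compounds 72 h at 37 C, 5% CO2. Lysis with saponin/Triton buffer containing SYBR Green I, overnight at room temperature in the dark; DNA fluorescence (485/535 nm) normalised to 0.29 uM artemisinin and DMSO.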

[9] = qHTS profiling of the MIPE4 collection as inhibitors of Plasmodium falciparum (DD2) proliferation (AID 743345; call rule not given here); conditions: P. falciparum Dd2 in erythrocytes, SYBR Green DNA, 72 h; at 28.5 µM (top of the series) unless noted
Method in brief: as §1

[10] = qHTS profiling of the MIPE4 collection as inhibitors of Plasmodium falciparum (DD2) proliferation (Rep 2) (AID 743346; call rule not given here); conditions: P. falciparum Dd2 in erythrocytes, SYBR Green DNA, 72 h; at 28.5 µM (top of the series) unless noted
Method in brief: as §1

[11] = qHTS profiling of the MIPE4 collection as inhibitors of Plasmodium falciparum (HB3) proliferation (AID 743347; call rule not given here;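 note: plate controls were DMSO vehicle wells for no effect and artemisinin wells for full effect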); conditions: P. falciparum HB3 in erythrocytes, SYBR Green DNA, 72 h; at 28.5 µM (top of the series) unless noted
Method in brief: as §1

Nc1ncnc2nc[nH]c12
inactive: max response [1] 3.66% | Potency [2] | outcome [3] | Potency [4] | Potency [5]

CCOC(=O)c1ccc(NC(=O)CN2CCCCC2)cc1
inactive: max response [1] 11.1% | Potency [2] | outcome [3] | Potency [4] | Potency [5]

O=C(O)C(=O)Nc1cccc(-c2nn[nH]n2)c1
inactive: max response [1] -10.1% | Potency [2] | outcome [3] | Potency [4] | Potency [5]

CC(COc1ccccc1)NN (configuration not stated)
inactive: max response [1] -1.29% | Potency [2] | outcome [3] | Potency [4] | Potency [5]

Cc1c(N)cccc1C(F)(F)F
inactive: Potency [2] | outcome [3] | Potency [5]

O=C1[C@@H]2[C@H]3CC[C@H](C3)[C@@H]2C(=O)N1CCCCN1CCN(c2ncccn2)CC1
inactive: max response [1] 4.19% | Potency [2] | outcome [3] | Potency [4] | Potency [5]

COc1c(N2C[C@@H]3CCCN[C@@H]3C2)c(F)cc2c(=O)c(C(=O)O)cn(C3CC3)c12
inactive: max response [1] 11.5% and 6.91% | Potency [2] | outcome [3] | Potency [4] | Potency [5]

CC(C)(c1ccc(O)cc1)c1ccc(O)cc1
inactive: max response [1] -6.17% | max response [6] 0.899% and -7.06% and -9.11% | Potency [7] | Potency [2] | outcome [3] | Potency [4] | Potency [5]

O=C1CC2(CCCC2)CC(=O)N1CCNCC1COc2ccccc2O1 (configuration not stated)
inactive: max response [1] 2.39% | Potency [2] | outcome [3] | Potency [4] | Potency [5]

C=CCOc1cc(Cl)ccc1C(=O)NCCN(CC)CC
inactive: max response [1] 9.51% | Potency [2] | outcome [3] | Potency [4] | Potency [5]

CCOC(=O)[C@H](CCc1ccccc1)N[C@@H](C)C(=O)N(CC(=O)O)C1Cc2ccccc2C1
inactive: max response [1] -4.1% | Potency [2] | outcome [3] | Potency [4] | Potency [5]

O=[N+]([O-])c1ccc(O)c2ncccc12
inactive: Potency [2] | outcome [3]
active: Potency [1] 8.91 µM | Potency [4] 6.31 µM | Potency [5] 13.3 µM

N=C(N)c1ccc(OCCCOc2ccc(C(=N)N)cc2)cc1
active: Potency [1] 4.47 µM
inactive: Potency [2] | outcome [3] | Potency [4] | Potency [5]

NCC[C@H](O)C(=O)N[C@@H]1C[C@H](N)[C@@H](O[C@H]2O[C@H](CN)[C@@H](O)[C@H](O)[C@@H]2O)[C@H](O)[C@@H]1O[C@H]1O[C@H](CO)[C@@H](O)[C@H](N)[C@@H]1O
98% [at 0.217 µM]: parasite growth, % of DMSO control [8]
inactive: activity change, negative = inhibition [2] -1.8% [at 0.568 µM] | activity change, negative = inhibition [3] 13.4% [at 0.568 µM] | activity change, negative = inhibition [4] -0.409% [at 0.593 µM] | activity change, negative = cytotoxic [5] 10.2% [at 0.594 µM]
94.3% [at 0.217 µM]: growth, % of control [11]
89.8% [at 0.217 µM]: parasite growth remaining, % of DMSO control (lower = more inhibition) [9]
163% [at 0.217 µM]: parasite growth, % of control (lower = inhibition) [10]

CCN1CCN(c2cc(-c3ccc(F)cc3)c3c(n2)CCCCCC3)CC1
inactive: max response [1] 9.24% | Potency [2] | outcome [3] | Potency [4] | Potency [5]

CC(NN)c1ccccc1 (configuration not stated)
inactive: max response [1] -6.49% | Potency [2] | outcome [3] | Potency [4] | Potency [5]

O=C(CCC1CCN(Cc2ccccc2)CC1)c1ccc2c(c1)NCCCC2
inactive: max response [1] -4.54% | Potency [2] | outcome [3] | Potency [4] | Potency [5]

CN1CC(=O)N2[C@H](c3ccc4c(c3)OCO4)c3[nH]c4ccccc4c3C[C@@H]2C1=O
inactive: max response [1] -3.23% | Potency [2] | outcome [3] | Potency [4] | Potency [5]

C[C@H]1C[C@H]2[C@@H]3CCC4=CC(=O)C=C[C@]4(C)[C@H]3C(=O)C[C@]2(C)[C@@]1(O)C(=O)CO
inactive: max response [1] -0.729% | Potency [2] | outcome [3] | Potency [4] | Potency [5]

C[C@@H](O[C@H]1OCCN(Cc2n[nH]c(=O)[nH]2)[C@H]1c1ccc(F)cc1)c1cc(C(F)(F)F)cc(C(F)(F)F)c1
inactive: max response [1] 16.6% | Potency [2] | outcome [3] | Potency [4] | Potency [5]

c1ccc(C(O[C@H]2CCCN(CCc3ccc4c(c3)OCO4)C2)c2ccccc2)cc1
inactive: max response [1] -6.18% | Potency [2] | outcome [3] | Potency [4] | Potency [5]

CN1CCC(N(Cc2cccs2)c2ccccc2)CC1
inactive: max response [1] 8.89% | Potency [2] | outcome [3] | Potency [4] | Potency [5]

O=C(CS(=O)Cc1ccco1)NC/C=C\COc1cc(CN2CCCCC2)ccn1 (configuration not stated)
inactive: max response [1] 9.57% | Potency [2] | outcome [3] | Potency [4] | Potency [5]

CN1CCCN=C1/C=C/c1cccs1
inactive: max response [1] 3.61% | Potency [2] | outcome [3] | Potency [4] | Potency [5]

OC(CCCN1CCCCC1)(c1ccccc1)c1ccccc1
inactive: max response [1] -13.7% | Potency [2] | outcome [3] | Potency [4] | Potency [5]

NC(=O)COCCN1CCN(C(c2ccccc2)c2ccc(Cl)cc2)CC1 (configuration not stated)
inactive: max response [1] -3.31% | Potency [2] | outcome [3] | Potency [4] | Potency [5]

CCOC(=O)C1=C(C)NC(C)=C(C(=O)OCC)C1c1ccccc1/C=C/C(=O)OC(C)(C)C
inactive: max response [1] 4.06% | Potency [2] | outcome [3] | Potency [5]
